Test results as given in the supplement of paper PMC4723716.
± gives the uncertainty stated by the source. In all, about 9,900 compounds were measured (“viability index relative to DMSO control”: median about 1, lowest 2% from about 0.85 on). This excerpt belongs to a sample that is enriched for the lowest values.

System: Plasmodium falciparum NF54 stage V gametocytes
Assay: viability index relative to DMSO control (fraction); higher = less gametocyte killing
Details: 2.5 µM, incubation time: 72 h
Method in brief: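 Viability index is the count of red-stained particles in a well divided by the plate mean of solvent-only wells. Particles of 20–70 µm2 were counted in one imaged field per well after one to two hours with 3 µl of 2.5 µM MitoTracker Red CMXRos and 0.13% saponin. Before staining, P. falciparum NF54 stage V gametocytes in serum-free medium (0.75% gametocytemia, 1.25% hematocrit, 10 µl, 1,536-well plates) were kept with compound at 2.5 µM for 72 hr at 37°C under low oxygen.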

[1] = library set: Broad Institute DOS
[2] = library set: Broad Institute Blood Stage

O=C(C[C@@H]1C=C[C@@H](NC(=O)Nc2ccc3c(c2)OCO3)[C@@H](CO)O1)NCCCN1CCOCC1 gave a viability index [1] of 1.02 ± 0.075.

Cc1noc(C)c1NC(=O)Nc1cccc2c1O[C@H](CN(C)Cc1ccc(C(=O)Nc3ccccc3N)cc1)[C@@H](C)CN([C@H](C)CO)C2=O showed a viability index [1] of 0.961 ± 0.023.

Molecule CCCNC(=O)N(C)C[C@H]1Oc2ncc(C#CC3CCCCC3)cc2C(=O)N([C@@H](C)CO)C[C@@H]1C has a viability index [1] of 0.929 ± 0.067.

COc1ccc(-c2ccccc2[C@@H]2[C@@H](CO)N(C(=O)NC(C)C)[C@H]2C#N)cc1 was tested, and the viability index [1] was 1.1 ± 0.063.

Molecule C[C@@H]1CN([C@@H](C)CO)C(=O)c2cccc(NC(=O)c3ccc(-c4nccs4)cc3)c2O[C@@H]1CN(C)C(=O)Nc1cccc2ccccc12 has a viability index [2] of 0.784 ± 0.023.

Molecule CCCC(=O)N1C[C@@]2(C1)CN([C@@H](CO)c1[nH]c3cc(OC)ccc3c21)S(=O)(=O)c1ccc(C)cc1 has a viability index [1] of 0.9841 ± 0.0028.

In the case of CN(C)C(=O)c1cccc(-c2ccc([C@@H]3[C@@H]4CN(Cc5ccccc5F)C[C@H]3N4)cc2)c1, the viability index [1] is reported as 0.977 ± 0.016.

O=C(CC1CC1)N1CC2(C1)[C@@H](c1ccccc1)[C@H](CO)N2C(=O)c1ccccn1 was tested, and the viability index [1] was 1 ± 0.013.

COc1ccc2c3c([C@H](CO)N(C[C@]33CCN(CC3)C(=O)Nc3cccc(F)c3)C(=O)CN3CCOCC3)n(C)c2c1 showed a viability index [1] of 0.941 ± 0.018.

COc1ccc2c3c([nH]c2c1)[C@@H](CO)N(C[C@]31CN(C1)C(=O)NC(C)C)C(=O)C1CCOCC1 gave a viability index [1] of 1.03 ± 0.045.

C[C@@H]1CN([C@H](C)CO)C(=O)c2cc(NS(=O)(=O)c3ccccc3)ccc2O[C@@H](C)CCCCO[C@@H]1CN(C)C(=O)C1CCCCC1 showed a viability index [1] of 1.01 ± 0.13.

Work on COc1ccc2c3c([C@@H](CO)N(C[C@]33CCN(CC3)S(C)(=O)=O)C(=O)CN(C)C)n(C)c2c1 yielded a viability index [1] of 0.956 ± 0.029.

Work on COCC(=O)N1CC[C@@]2(CC1)CN([C@@H](CO)c1c2c2ccc(OC)cc2n1C)C(=O)c1ccccn1 yielded a viability index [1] of 1.02 ± 0.1.

Work on C[C@H]1CN([C@@H](C)CO)C(=O)c2cc(/C=C/c3ccccc3)cnc2O[C@@H]1CN(C)S(=O)(=O)c1ccccc1F yielded a viability index [1] of 1.03 ± 0.082.

In the case of COc1ccc(S(=O)(=O)Nc2ccc3c(c2)C(=O)N([C@@H](C)CO)C[C@@H](C)[C@@H](CN(C)S(=O)(=O)c2ccc(Cl)cc2)OCCCC[C@@H](C)O3)cc1, the viability index [1] is reported as 0.77 ± 0.046.

For COc1ccccc1S(=O)(=O)N(C)C[C@@H]1Oc2cc(/C=C/c3ccccc3)ccc2S(=O)(=O)N([C@H](C)CO)C[C@H]1C, the viability index [2] was 0.808 ± 0.032.

Molecule O=C(C1CCC1)N1C[C@@H]2N[C@H](C1)[C@@H]2c1ccc(-c2cncnc2)cc1 has a viability index [1] of 1.115 ± 0.0039.

COc1ccc2c3c([C@H](CO)NC[C@]33CCN(Cc4ccc(cc4)-c4ccccn4)CC3)n(C)c2c1 showed a viability index [2] of 0.835 ± 0.04.

Molecule O=C(C1CC1)N1C[C@@H]2N[C@H](C1)[C@@H]2c1ccc(-c2ccccc2F)cc1 has a viability index [2] of 0.988 ± 0.046.

O=C(N[C@H]1C=C[C@@H](CC(=O)N2CCN(c3ccccc3)CC2)O[C@H]1CO)c1ccccc1 showed a viability index [1] of 1.04 ± 0.087.

COCC(=O)N1[C@H](CO)[C@@H](c2ccccc2)C12CN(Cc1cc(F)ccc1F)C2 gave a viability index [1] of 1.07 ± 0.023.

O=C(C[C@H]1CC[C@H]2NC[C@@H](O)COC[C@@H]2O1)Nc1ccc(-c2ccccc2)cc1 gave a viability index [1] of 0.997 ± 0.036.

O=C(C[C@@H]1CC[C@@H]2NC[C@@H](O)COC[C@H]2O1)Nc1ccc(-c2ccccc2)cc1 gave a viability index [1] of 1.06 ± 0.024.

With C[C@H](CO)N1C[C@H](C)[C@@H](CN(C)C(=O)C2CCCCC2)Oc2ncc(/C=C/c3ccccc3)cc2C1=O the viability index [2] was 0.735 ± 0.028.

CCc1cnc(N2[C@H](C#N)[C@H](c3ccc(C#Cc4ccccc4F)cc3)[C@H]2CO)s1 was tested, and the viability index [1] was 0.8872 ± 0.0045.

COc1ccccc1CN1CC[C@@H]2[C@H]1c1cc(-c3cccc(C(=O)N(C)C)c3)ccc1N[C@@H]2CO showed a viability index [1] of 1.09 ± 0.028.

O=C(Nc1ccccc1)N1C[C@@H]2N[C@H](C1)[C@H]2c1ccc(-c2ccccc2F)cc1 showed a viability index [1] of 1.1 ± 0.05.

Molecule C[C@@H]1CN([C@H](C)CO)C(=O)c2cc(NC(=O)C3CCCCC3)ccc2O[C@@H](C)CCCCO[C@@H]1CN(C)C(=O)CCC(F)(F)F has a viability index [1] of 0.817 ± 0.26.

O=C(C1CCOCC1)N1CC(=O)N2[C@H](C1)[C@H](c1ccc(C#CCc3ccccc3)cc1)[C@@H]2CO showed a viability index [1] of 1.09 ± 0.14.

C[C@@H]1C/C=C/C[C@H](c2cccc(Cl)c2)NC(=O)[C@@H](Cc2ccccc2)N(C)C(=O)c2ccccc2O1.C[C@@H]1C/C=C\C[C@H](c2cccc(Cl)c2)NC(=O)[C@@H](Cc2ccccc2)N(C)C(=O)c2ccccc2O1 showed a viability index [1] of 0.9516 ± 0.0088.

O=C(c1cnccn1)N1CC(=O)N2[C@@H](CO)[C@@H](c3ccc(-c4cccc(F)c4)cc3)[C@@H]2C1 showed a viability index [1] of 1.02 ± 0.058.

Molecule C/C=C/c1ccc([C@H]2[C@@H](CO)N3CCCCN(S(=O)(=O)c4ccc(OC)cc4)C[C@@H]23)cc1 has a viability index [1] of 0.972 ± 0.078.

For COc1ccc2c3c([C@H](CO)N(C[C@]33CCN(CC3)C(=O)c3ccc4OCOc4c3)C(=O)Nc3ccc(F)cc3)n(C)c2c1, the viability index [1] was 0.846 ± 0.055.

COc1ccc2c3c([C@H](CO)N(C[C@]33CN(C3)C(=O)c3cccc(F)c3)C(=O)c3cccc(F)c3)n(C)c2c1 gave a viability index [1] of 1.04 ± 0.047.

For CO[C@@H](CN(C)Cc1nccs1)[C@@H](C)CN([C@@H](C)CO)S(=O)(=O)c1ccc(F)cc1, the viability index [1] was 1.04 ± 0.0028.

In the case of COc1ccc([C@@H]2C/C=C\C[C@H](c3ccc(F)cc3)NC(=O)CCC(=O)N2)c(OC)c1, the viability index [1] is reported as 1.015 ± 0.01.

With C[C@H]1CN([C@@H](C)CO)C(=O)c2cccc(NS(C)(=O)=O)c2O[C@@H]1CN(C)Cc1ccc(-c2ccccc2)cc1 the viability index [1] was 1 ± 0.078.

Cc1ccc(S(=O)(=O)Nc2ccc3c(c2)C(=O)N([C@@H](C)CO)C[C@@H](C)[C@H](CN(C)S(=O)(=O)c2cccs2)OCCCC[C@@H](C)O3)cc1 gave a viability index [1] of 1.13 ± 0.086.

In the case of COCc1cn(CC[C@@H]2CC[C@H](NC(=O)Nc3c(C)noc3C)[C@@H](CO)O2)nn1, the viability index [1] is reported as 1.07 ± 0.097.

Work on Cc1ccc(S(=O)(=O)N2CC[C@@H]3[C@H]2c2cc(-c4cccc(C(=O)N(C)C)c4)ccc2N[C@@H]3CO)cc1 yielded a viability index [1] of 0.885 ± 0.055.

Work on COc1ccccc1NC(=O)N1C[C@H](O)COC[C@H]2O[C@H](CC(=O)NCCc3ccncc3)CC[C@@H]21 yielded a viability index [1] of 1.08 ± 0.062.

CN(C)CC(=O)N1C[C@@H]2N[C@H](C1)[C@H]2c1ccc(-c2ccccc2F)cc1 was tested, and the viability index [1] was 0.832 ± 0.011.

C[C@@H]1CN([C@@H](C)CO)C(=O)Cc2cc(NC(=O)CCC(F)(F)F)ccc2O[C@@H]1CN(C)CC1CC1 showed a viability index [1] of 1.04 ± 0.075.

COc1ccccc1CN1[C@@H]2CNC[C@H]1[C@@H]2c1ccc(-c2cccnc2)cc1 was tested, and the viability index [1] was 1.09 ± 0.1.
